From PubChem BioAssay (EPA / NIEHS) come the findings set out here.

Values joined by “and” are separate entries in the source; they are usually repeats but may differ in a detail not shown here. Equal values may be shown once. The source holds several records for some structures; these can differ, active in one and inactive in another. Active and inactive are the calls of the source. How the source made its calls: active means hit-call score of the fitted dose curve at least 0.9, where 1 is the maximum; inactive means score below 0.9.

Assay [1] is described as follows: ATG_DR4_LXR_CIS: Attagene CIS-FACTORIAL HepG2 Assay for human Liver X Receptor (LXR), DR4 submotif (AID 2282929). The following applies: HepG2 Attagene DR4 cis-reporter, mRNA transcription; AC50: actives raise or lower the signal unless noted; outcome: actives raise or lower the signal unless noted. Put shortly:
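After transient transfection with multiplexed cis-promoter reporter units, HepG2 cells received test chemicals for 24 h. Reporter mRNA induction, detected by fluorescence after RT-PCR and capillary electrophoresis, was scored relative to DMSO.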

Assay [2] deals with Aryl hydrocarbon receptor (Homo sapiens) (UniProt P35869). The experiment in a line: ATG_Ahr_CIS: Attagene CIS-FACTORIAL HepG2 Assay for human Aryl Hydrocarbon Receptor (Ahr) (AID 2282930). The conditions noted are these: HepG2 AhR cis-factorial reporter transcription; actives raise or lower the signal. Put shortly:
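Endogenous factor activity is tracked through cis-promoter reporter units transfected into HepG2 cells. Transcript levels at 24 h are read by fluorescent RT-PCR and capillary electrophoresis, with activity in either direction scored relative to DMSO.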

Assay [3] can be described thus: ATG_AP_1_CIS: Attagene CIS-FACTORIAL HepG2 Assay for human Activator Protein 1 (AP-1) (AID 2282931). The following applies: HepG2 Attagene cis-factorial AP-1 reporter mRNA; actives raise or lower the signal. The gist of the method:
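After 24 h incubation with test chemical, RNA from transfected HepG2 cells was reverse-transcribed, amplified, fluorescently labelled and digested before capillary electrophoresis. Reporters were driven by cis-regulatory promoters; activity fitted bidirectionally versus DMSO.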

The nature of assay [4]: ATG_AP_2_CIS: Attagene CIS-FACTORIAL HepG2 Assay for human Activator Protein 2 (AP-2) (AID 2282932). The conditions noted are these: HepG2 AP-2 cis-reporter, Attagene transcription factor profiling; AC50: actives raise or lower the signal unless noted; outcome: actives raise or lower the signal unless noted. The gist of the method: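 Read-out: fluorescent reporter mRNA via RT-PCR and capillary electrophoresis, 24 h post-dose in transiently transfected HepG2. Endogenous factors drive cis-promoter reporters; gain or loss of signal fitted bidirectionally against DMSO.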

Assay [5] is described as follows: ATG_BRE_CIS: Attagene CIS-FACTORIAL HepG2 Assay for human Bone Morphogenetic Protein (BMP) Response Element (BRE) (AID 2282933). The following applies: HepG2 BMP response element reporter, Attagene transcription factor profiling; actives raise or lower the signal. The gist of the method: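 Multiplexed cis-reporter assay, HepG2, 24 h exposure. mRNA from reporter units quantified via RT-PCR/CE; DMSO baseline; bidirectional curve fit.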

The target in assay [6] is Transcription factor E2F1 (Homo sapiens) (UniProt Q01094). The assay can be described thus: ATG_E2F_CIS: Attagene CIS-FACTORIAL HepG2 Assay for human E2F Transcription Factor 1 (AID 2282935). The following applies: HepG2 Attagene cis-reporter, E2F reporter RNA transcripts; actives raise or lower the signal. Put shortly: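 Transient MRTU transfection of HepG2; 24 h compound exposure; RNA → oligo(dT) RT → PCR → FAM label → HpaI cut → CE fluorescence. Gain/loss of signal fit against DMSO.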

Assay [7] in a line: ATG_M_61_CIS: Attagene CIS-FACTORIAL HepG2 Assay for M61 Transcription Factor (Internal Marker) (AID 2282937). The following applies: HepG2 Attagene CIS-FACTORIAL M61 internal marker reporter; actives raise or lower the signal. Put shortly: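 Using transiently transfected HepG2 liver cells, reporter transcript levels were assessed 24 h post-dosing by RT-PCR and capillary electrophoresis. Changes in either direction were fitted relative to DMSO controls.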

A short description of assay [8]: ATG_EGR_CIS: Attagene CIS-FACTORIAL HepG2 Assay for human Early Growth Response 1 (EGR1) (AID 2282938). The following applies: HepG2 Attagene CIS-FACTORIAL EGR reporter mRNA; actives raise or lower the signal. The gist of the method: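 Fluorescent capillary-electrophoresis signal of reporter cDNA fragments serves as read-out. HepG2 cells bear transiently transfected cis-promoter reporter units and are exposed 24 h; gain- or loss-of-signal is fitted against DMSO.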

Assay [9] in a line: ATG_M_19_CIS: Attagene CIS-FACTORIAL HepG2 Assay for M19 Transcription Factor (Internal Marker) (AID 2282939). The following applies: HepG2 Attagene CIS-FACTORIAL M19 internal marker reporter; actives raise or lower the signal. Put shortly:
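Signals come from fluorescence of labelled reporter-specific PCR fragments resolved by capillary electrophoresis, following 24 h treatment of HepG2 cells transfected with cis-promoter reporter units; activity was fitted in both directions relative to DMSO.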

Assay [10] is described as follows: ATG_Ets_CIS: Attagene CIS-FACTORIAL HepG2 Assay for human Erythroblast Transformation Specific (ETS) (AID 2282941). The conditions noted are these: HepG2 ETS cis-reporter transcription; AC50: actives raise or lower the signal unless noted; outcome: actives raise or lower the signal unless noted. Put shortly:
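Bidirectional fit versus DMSO of reporter mRNA signal, detected by RT-PCR and capillary electrophoresis in HepG2 cells transiently transfected with cis-element reporters and dosed 24 h.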

In assay [11] the target is Hepatocyte nuclear factor 3-beta (Homo sapiens) (UniProt Q9Y261). The experiment in a line: ATG_FoxA2_CIS: Attagene CIS-FACTORIAL HepG2 Assay for human Forkhead box A2 (FOXA2) (AID 2282942). The following applies: HepG2 cis-reporter transcription factor activity, 24 h; actives raise or lower the signal. The gist of the method: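 Fluorescence signal of reporter cDNA fragments, separated by capillary electrophoresis, reflects endogenous transcription factor activity in transfected HepG2 after 24 h. Both increases and decreases fitted against DMSO.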

Assay [12] in a line: ATG_FoxO_CIS: Attagene CIS-FACTORIAL HepG2 Assay for human Forkhead box O (FoxO) (AID 2282943). The following applies: HepG2 Attagene cis-reporter, FoxO element, mRNA; actives raise or lower the signal. The gist of the method: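 Transfected HepG2 reporter cells exposed to test chemical for 24 h; reporter RNA measured by reverse transcription, PCR and fluorescent capillary electrophoresis; curves fitted for increases and decreases against DMSO.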

A short description of assay [13]: ATG_GATA_CIS: Attagene CIS-FACTORIAL HepG2 Assay for human GATA Binding Protein (AID 2282944). The conditions noted are these: HepG2 GATA cis-element reporter, Attagene multiplex mRNA; actives raise or lower the signal. The gist of the method: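 After transfecting HepG2 cells with multiple cis-regulated reporter units, chemicals are dosed for 24 h; isolated RNA undergoes RT-PCR and fluorescent labeling before capillary electrophoresis, with activity expressed against DMSO.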

Assay [14] in a line: ATG_GLI_CIS: Attagene CIS-FACTORIAL HepG2 Assay for human Zinc Finger Protein GLI1 (AID 2282945). The conditions noted are these: HepG2, Attagene cis-factorial reporter mRNA, GLI element; actives raise or lower the signal. Put shortly: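 Transiently transfected HepG2 cells report endogenous transcription factor activity via cis-element-driven reporter units. After 24 h compound exposure, reporter mRNA was measured by RT-PCR with capillary electrophoresis; bidirectional fitting against DMSO baseline.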

Assay [15] in a line: ATG_GRE_CIS: Attagene CIS-FACTORIAL HepG2 Assay for human Glucocorticoid Response Elements (GRE) (AID 2282947). The following applies: HepG2 GRE cis-reporter, Attagene multiplex mRNA; AC50: actives raise or lower the signal unless noted; outcome: actives raise or lower the signal unless noted. Put shortly:
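Read-out: fluorescent reporter-transcript fragments separated by capillary electrophoresis after RT-PCR. Transiently transfected HepG2 cells carrying cis-element-driven reporter units were dosed for 24 h; gain or loss of signal fitted against DMSO control.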

Assay [16] is described as follows: ATG_ISRE_CIS: Attagene CIS-FACTORIAL HepG2 Assay for human Interferon Regulatory Factor 1 (IRF1) binding to an Interferon-Stimulated Response Element (ISRE) (AID 2282948). The following applies: HepG2 ISRE cis-reporter (Attagene), mRNA transcription readout; actives raise or lower the signal. The gist of the method:
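Uses HepG2 liver cells transfected with cis-regulated reporters and measures mRNA 24 h post-dosing through RT-PCR, primer-extension labelling and capillary electrophoresis, with DMSO as negative control.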

Assay [17] has as its target Retinoic acid receptor alpha (Homo sapiens) (UniProt P10276). The experiment in a line: ATG_DR5_RAR_CIS: Attagene CIS-FACTORIAL HepG2 Assay for human Retinoic Acid Receptor Alpha (RARE), DR5 submotif (AID 2282934). The conditions noted are these: HepG2 Attagene cis-factorial RARE DR5 reporter, mRNA; actives raise or lower the signal. The gist of the method:
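After 24 h of chemical exposure, transiently transfected HepG2 cells were lysed for total RNA; the DR5-regulated reporter transcript was quantified via RT-PCR and capillary electrophoresis, with activity fitted bidirectionally against DMSO.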

A short description of assay [18]: ATG_E_Box_CIS: Attagene CIS-FACTORIAL HepG2 Assay for human Enhancer Box (E-box) (AID 2282936). The following applies: HepG2 E-box cis-reporter transcription, actives raise or lower the signal. The gist of the method:
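Transiently transfected HepG2, endogenous TF-driven reporters, 24 h dosing. Readout: RT-PCR plus capillary electrophoresis of fluorescent reporter fragments. Gain or loss of signal fitted bidirectionally against DMSO baseline.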

Assay [19] is described as follows: ATG_ERE_CIS: Attagene CIS-FACTORIAL HepG2 Assay for Estrogen Response Element (ERE) (AID 2282940). The following applies: HepG2 ERE cis-reporter, Attagene RNA transcript; actives raise or lower the signal. Put shortly:
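Fluorescence of capillary-separated, FAM-labelled reporter cDNA fragments indicates reporter mRNA levels in HepG2 cells exposed to chemicals for 24 h. Transient transfection with cis-regulated units; data fitted in both directions against DMSO.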

Assay [20] has as its target Bile acid receptor (Homo sapiens) (UniProt Q96RI1). The assay can be described thus: ATG_IR1_CIS: Attagene CIS-FACTORIAL HepG2 Assay for human Nuclear Receptor Subfamily 1 Group H Member 4 (NR1H4), IR1 submotif (AID 2282946). The following applies: IR1 reporter transcription, actives raise or lower the signal. Put shortly: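 Fluorescence of capillary-separated, HpaI-digested RT-PCR reporter products gave IR1-element mRNA induction in HepG2 cells 24 h after dosing. Endogenous transcription factors drove the cis-regulated reporters; activity was fitted bidirectionally against DMSO.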

Chain of Hepatocyte nuclear factor 3-beta (Homo sapiens) (Q9Y261 whole entry, looked up, the tested form may be a part): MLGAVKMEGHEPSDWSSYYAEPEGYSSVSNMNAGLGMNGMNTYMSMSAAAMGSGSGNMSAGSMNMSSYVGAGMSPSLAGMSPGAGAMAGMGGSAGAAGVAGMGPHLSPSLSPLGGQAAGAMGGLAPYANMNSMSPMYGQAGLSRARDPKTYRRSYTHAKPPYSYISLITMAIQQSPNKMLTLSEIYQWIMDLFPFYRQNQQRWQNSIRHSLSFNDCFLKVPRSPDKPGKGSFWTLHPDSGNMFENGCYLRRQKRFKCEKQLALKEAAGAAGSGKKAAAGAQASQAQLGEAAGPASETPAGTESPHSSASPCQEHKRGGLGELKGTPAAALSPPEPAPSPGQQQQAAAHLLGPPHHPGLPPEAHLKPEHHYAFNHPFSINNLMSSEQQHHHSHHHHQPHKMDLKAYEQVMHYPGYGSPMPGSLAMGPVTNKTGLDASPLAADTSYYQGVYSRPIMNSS
Chain of Transcription factor E2F1 (Homo sapiens) (Q01094 whole entry, looked up): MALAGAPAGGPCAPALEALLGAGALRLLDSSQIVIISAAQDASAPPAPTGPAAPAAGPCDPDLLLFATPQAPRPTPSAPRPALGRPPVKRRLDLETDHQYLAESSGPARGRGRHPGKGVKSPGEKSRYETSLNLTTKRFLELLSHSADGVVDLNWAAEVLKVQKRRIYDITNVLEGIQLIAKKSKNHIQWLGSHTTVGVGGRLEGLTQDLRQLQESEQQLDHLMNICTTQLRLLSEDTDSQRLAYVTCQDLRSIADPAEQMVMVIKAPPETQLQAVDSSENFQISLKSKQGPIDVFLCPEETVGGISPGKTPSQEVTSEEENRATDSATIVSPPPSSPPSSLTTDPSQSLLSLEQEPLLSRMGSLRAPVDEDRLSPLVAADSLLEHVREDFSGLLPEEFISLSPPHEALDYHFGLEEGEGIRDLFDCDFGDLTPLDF
Chain of Aryl hydrocarbon receptor (Homo sapiens) (P35869 whole entry, looked up): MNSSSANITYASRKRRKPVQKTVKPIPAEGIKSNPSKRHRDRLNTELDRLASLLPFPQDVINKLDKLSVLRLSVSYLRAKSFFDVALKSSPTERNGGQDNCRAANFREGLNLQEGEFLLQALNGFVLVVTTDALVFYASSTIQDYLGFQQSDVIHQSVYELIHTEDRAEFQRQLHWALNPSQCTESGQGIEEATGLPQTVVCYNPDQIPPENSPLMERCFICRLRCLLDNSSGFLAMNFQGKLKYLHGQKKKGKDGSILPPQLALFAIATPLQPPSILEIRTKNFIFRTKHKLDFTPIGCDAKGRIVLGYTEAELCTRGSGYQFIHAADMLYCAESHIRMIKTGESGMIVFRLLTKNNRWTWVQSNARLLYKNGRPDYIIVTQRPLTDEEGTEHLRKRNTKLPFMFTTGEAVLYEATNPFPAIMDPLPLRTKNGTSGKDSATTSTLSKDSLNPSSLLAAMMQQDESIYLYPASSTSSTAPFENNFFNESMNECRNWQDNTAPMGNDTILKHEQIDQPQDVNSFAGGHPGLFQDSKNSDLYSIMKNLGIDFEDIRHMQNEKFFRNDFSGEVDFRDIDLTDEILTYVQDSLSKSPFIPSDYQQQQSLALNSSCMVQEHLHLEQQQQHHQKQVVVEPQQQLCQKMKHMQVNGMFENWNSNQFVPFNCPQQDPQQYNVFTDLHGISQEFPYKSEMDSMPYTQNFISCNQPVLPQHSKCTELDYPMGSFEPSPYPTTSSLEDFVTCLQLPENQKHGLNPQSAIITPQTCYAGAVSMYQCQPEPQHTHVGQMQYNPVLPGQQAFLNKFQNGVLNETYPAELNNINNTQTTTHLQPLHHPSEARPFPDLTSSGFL
Chain of Retinoic acid receptor alpha (Homo sapiens) (P10276 whole entry, looked up): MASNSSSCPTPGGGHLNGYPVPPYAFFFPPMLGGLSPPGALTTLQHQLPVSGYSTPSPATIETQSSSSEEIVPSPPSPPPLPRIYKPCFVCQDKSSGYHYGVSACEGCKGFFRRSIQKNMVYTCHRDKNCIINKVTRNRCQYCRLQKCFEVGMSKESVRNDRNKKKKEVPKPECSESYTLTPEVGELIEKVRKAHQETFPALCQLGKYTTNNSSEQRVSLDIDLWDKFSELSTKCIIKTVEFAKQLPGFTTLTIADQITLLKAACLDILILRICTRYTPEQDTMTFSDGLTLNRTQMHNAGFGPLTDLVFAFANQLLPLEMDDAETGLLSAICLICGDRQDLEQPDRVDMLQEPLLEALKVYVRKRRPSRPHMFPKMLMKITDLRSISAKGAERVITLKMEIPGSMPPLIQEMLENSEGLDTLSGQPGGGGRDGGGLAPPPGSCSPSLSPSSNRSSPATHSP
Chain of Bile acid receptor (Homo sapiens) (Q96RI1 whole entry, looked up): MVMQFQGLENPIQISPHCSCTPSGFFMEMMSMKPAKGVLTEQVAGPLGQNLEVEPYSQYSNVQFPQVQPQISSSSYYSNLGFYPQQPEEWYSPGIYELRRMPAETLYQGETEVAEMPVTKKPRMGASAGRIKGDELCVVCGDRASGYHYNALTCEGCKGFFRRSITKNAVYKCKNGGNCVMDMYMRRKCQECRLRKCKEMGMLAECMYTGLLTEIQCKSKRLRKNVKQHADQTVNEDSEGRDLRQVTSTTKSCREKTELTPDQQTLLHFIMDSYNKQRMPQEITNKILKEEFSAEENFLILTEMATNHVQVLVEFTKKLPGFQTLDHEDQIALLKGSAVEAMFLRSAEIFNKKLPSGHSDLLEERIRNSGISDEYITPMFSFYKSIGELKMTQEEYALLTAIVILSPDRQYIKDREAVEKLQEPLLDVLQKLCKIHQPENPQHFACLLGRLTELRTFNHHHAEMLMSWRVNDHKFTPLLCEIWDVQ

Turning to `C[C@]12CC[C@@H]3c4ccc(O)cc4CC[C@H]3[C@@H]1C[C@@H](O)[C@@H]2O`, the AC50 in assay [1] was 26.3 µM (active); in [4], 24.9 µM (active). In addition, the compound was called inactive in [1], in assay [2], in assay [3], in assay [4], in assay [5] and in assay [6]. Besides, the compound was classed as inactive in assay [7], in assay [8], in assay [9], in assay [10], in assay [11] and in assay [12]. Also, the call in assay [13], in [14], in [15] and in assay [16] was inactive.
With `Cc1cc(C(C)(C)C)c(O)c(C(C)(C)C)c1`, the AC50 in assay [1] was 33.4 µM (active); in assay [3] it was 50.7 µM (active) and 80.6 µM (active); in assay [9], 97.1 µM (active); in assay [10] it was 33.4 µM (active); in assay [14] it was 97.4 µM (active). Moreover, the compound was classed as inactive in assay [1], in assay [2], in [4], in assay [5], in assay [6] and in assay [7]. Further, the result in assay [8], in [9], in assay [10], in assay [11], in assay [12] and in [13] was inactive. Also, the result in assay [14], in assay [15] and in assay [16] was inactive.
Regarding `C=CC(=O)OCCC(F)(F)C(F)(F)C(F)(F)C(F)(F)C(F)(F)C(F)(F)F`, the outcome in assay [1], in assay [2], in assay [3], in [4], in [5] and in [17] was inactive. Also, the result in assay [6], in assay [18], in assay [7], in assay [8], in assay [9] and in assay [10] was inactive. In addition, the compound was classed as inactive in [11], in assay [12], in assay [13], in assay [14], in assay [20] and in assay [15]. Further, the compound was called inactive in assay [16]. In addition, the AC50 in assay [19] was 30.9 µM (active).

A word on the AC50: it is the concentration at which the activity in the assay is half-maximal.
